# From PubChem BioAssay
# rCAG binder = binds r(CAG) RNA repeats | AID 651821 | r(CAG) RNA repeat, TO-PRO-1 dye displacement fluorescence | inhibition, % at 3 µM | 370,000 tested, 1.3% active;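 active = inhibition above the plate cutoff, the mean of all test compounds on that plate plus 3 SD, cut at about 35% in these data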;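 note: higher means more dye released from RNA so lower well fluorescence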
# sPLA2-III inh = Blocks human group III sPLA2 activity. 370,000 tested, 0.56% active. AID 743126. QFRET BODIPY PC-A2 liposome hydrolysis, fluorescence. inhibition, % at 12.2 µM. Q9NZ20;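 active = inhibition above mean plus 3 SD of compounds lying within the high and low control bounds, cut at about 19% in these data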
# Target sequence (Q9NZ20 whole entry, looked up): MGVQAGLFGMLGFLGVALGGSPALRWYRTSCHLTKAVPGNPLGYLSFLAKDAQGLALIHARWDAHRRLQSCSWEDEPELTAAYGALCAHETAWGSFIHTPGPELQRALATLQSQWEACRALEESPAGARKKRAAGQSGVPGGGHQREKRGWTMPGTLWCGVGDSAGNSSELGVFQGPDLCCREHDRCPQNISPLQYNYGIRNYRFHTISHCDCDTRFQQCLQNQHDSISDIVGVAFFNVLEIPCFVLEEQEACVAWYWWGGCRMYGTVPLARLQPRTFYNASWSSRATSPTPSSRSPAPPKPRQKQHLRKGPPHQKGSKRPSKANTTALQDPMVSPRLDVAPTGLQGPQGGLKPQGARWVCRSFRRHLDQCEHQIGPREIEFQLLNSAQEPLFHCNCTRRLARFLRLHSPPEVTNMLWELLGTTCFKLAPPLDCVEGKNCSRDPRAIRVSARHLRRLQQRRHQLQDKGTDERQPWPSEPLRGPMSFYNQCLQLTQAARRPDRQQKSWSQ
# MsrA inh = inhibits bovine methionine sulfoxide reductase A; 360,000 tested, 0.75% active; inhibition, % at 15.5 µM; purified bovine MsrA, absorbance read-out; in the data active = inhibition above about 4.5%
# MsrA act = bovine methionine sulfoxide reductase A activation | activation, % at 10.6 µM | purified bovine MsrA, absorbance read-out | 360,000 tested, 0.3% active; in the data active = activation above about 7.5%
# rCAG bind conf = r(CAG) RNA repeat binding, confirmation; shares compounds with rCAG binder; TO-PRO-1 dye displacement fluorescence; inhibition, % at 3 µM; 4,300 tested, 70% active; AID 652065;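 active = inhibition above a per-plate cutoff, the mean inhibition of sample wells plus 3 SD, cut at about 35% in these data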;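 note: loss of TO-PRO-1 fluorescence as compound displaces dye from 1x1 AA loop RNA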
# DNA CAG counter = counter-screen for rCAG RNA binders: DNA CAG dye complex inhibitors | AID 652068 | inhibition, % at 3 µM | shares compounds with rCAG binder | d(CAG) DNA oligo TO-PRO-1 dye displacement, fluorescence | 4,300 tested, 94% active;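 active = inhibition above its plate's cutoff, the mean test-well inhibition plus 3 SD, cut at about 4.8% in these data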;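 note: hits displace the dye from DNA and so lower well fluorescence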
# dCAG dye DR = counter-screen for rCAG binders: inhibitors of DNA CAG TO-PRO-1 complex. DNA CAG/GTC duplex TO-PRO-1 dye displacement fluorescence. AID 686960. shares compounds with rCAG binder. IC50, µM. 250 tested, 20% active; in the data active = IC50 below about 10 µM
# A number is an active result; i = inactive; nt = no result shown. Only some compounds are listed: those with a hit (about 2.8% of all), similar ones and a draw of the others.
SMILES,rCAG binder,sPLA2-III inh,MsrA inh,MsrA act,rCAG bind conf,DNA CAG counter,others
Cc1ccc(N2CC(C(=O)Nc3ccc(S(=O)(=O)Nc4nccs4)cc3)CC2=O)cc1C (stereo not drawn),48,i,i,i,64,19,
Cc1cc(/C=C2/C(=N)N3C(=NC2=O)SN=C3S(C)(=O)=O)c(C)n1-c1ccc(F)cc1,68.6,i,i,i,79.2,46.5,
CCOc1ccc(NS(=O)(=O)c2ccc(NS(=O)(=O)c3ccccc3)cc2)cc1,36.4,i,i,i,i,i,
O=C(CSc1nc2ccccc2n1CCc1ccccc1)N1CCOCC1,i,i,i,i,nt,nt,
Cc1cc(CNC(=O)CCc2nnc(CCCCc3ccccc3)o2)nn1C,i,i,i,i,nt,nt,
Cc1cc(OCC(=O)N[C@@H](CSCc2ccccc2)C(=O)O)c2c(C)c(C)c(=O)oc2c1,49,i,i,i,54,13,
Oc1ccc(Br)cc1/C=N/Nc1ncc(-c2ccccc2)cn1,i,i,i,i,nt,nt,
Cc1ccc(S(=O)(=O)Nc2nc3ccccc3nc2NCc2ccco2)cc1C,47.0,i,i,i,52.7,19.5,
CCN(CC)S(=O)(=O)c1cc(NS(=O)(=O)c2c(Cl)cccc2Cl)ccc1C,i,i,i,i,nt,nt,
CC(C)S(=O)(=O)c1nsc2nc(=O)c(/C=C3\C=Nc4ccccc43)c(N)n12,87.6,i,i,i,85.1,55.4,
N#Cc1c(-c2ccccc2)nc(SCC(=O)Nc2nnc(C(F)(F)F)s2)[nH]c1=O,46,i,i,i,i,5.6,
CCOc1ccc(S(=O)(=O)N(C(=O)c2ccco2)c2cc3sc(=O)oc3c3ccccc23)cc1,78.0,i,i,i,47.9,25.8,
CCCCc1ccc(S(=O)(=O)NC(=O)C2(C)CCN2C(=O)CCc2cccs2)cc1 (stereo not drawn),44,i,i,i,36,9.9,
CCn1c(C)cc(/C=C2\NC(=O)N(Cc3ccc(Cl)cc3)C2=O)c1C,i,i,i,i,nt,nt,
COC(=O)C1=C(O)/C(=C\c2ccc(CNS(=O)(=O)c3ccc(Cl)cc3)o2)N=C1C,36.8,i,i,i,42.0,14.5,
O=C(C=Cc1ccco1)c1cc(Cl)ccc1O,i,i,i,i,nt,nt,
O=C(O)CC1S/C(=N\N=C2CCCCCC2)N(c2ccccc2)C1=O (stereo not drawn),i,i,i,i,nt,nt,
COC(=O)[C@]1(CC(C)C)N[C@H](c2ccc(-c3ccc(Cl)c(Cl)c3)cc2)[C@@H]2C(=O)N(C)C(=O)[C@@H]21,i,i,i,i,nt,nt,
Cc1cccc(-n2c(SCC(=O)O)nc3sc4c(c3c2=O)CCCC4)c1,i,i,i,i,nt,nt,
Cc1ccccc1/C=N/NC(=O)c1cccnc1,i,i,i,i,nt,nt,
COc1cc2c(C(=O)O)c(C)n(-c3ccccc3)c2c2ccccc12,36.5,i,i,i,i,6.1,
Nc1cccc2c1C(=O)N(Cc1cccc(Cl)c1)C2=O,i,i,i,i,nt,nt,
O=C(NCCC1=CCCCC1)C1CCN(C(=O)Nc2ccccc2)CC1,i,i,i,i,nt,nt,
Cc1cccc(/C=N/n2c(-c3ccco3)n[nH]c2=S)c1,i,i,i,i,nt,nt,
CCc1ccc(C(=O)NC(CCSC)C(=O)O)cc1 (stereo not drawn),i,i,i,i,nt,nt,
SMILES,rCAG binder,sPLA2-III inh,MsrA inh,MsrA act,rCAG bind conf,DNA CAG counter,others
COc1cc(/C=C(\C#N)C(=O)NC2CCCCC2)ccc1OCc1ccc(C(=O)O)cc1,39.9,i,i,i,38.0,9.2,
N#Cc1c(-c2ccccc2)nc(SCC(=O)Nc2ccccc2)[nH]c1=O,i,i,i,i,nt,nt,
CCc1nnc(NS(=O)(=O)c2ccc(NC(=O)c3ccccc3)cc2)s1,i,i,i,i,nt,nt,
Cc1ccc(CNS(=O)(=O)c2ccc(-n3cccn3)cc2)cc1,i,i,i,i,nt,nt,
COC(=O)C1=C(O)/C(=C\c2ccc(CNS(=O)(=O)c3ccccc3)o2)N=C1C,i,i,i,i,nt,nt,
COc1ccc(CNC(=O)O[C@H]2CN(C(=O)OC(C)C)N(C(=O)OC(C)C)[C@@H]3CN(S(=O)(=O)c4ccc(C)cc4)C[C@]23O)cc1OC,i,i,i,i,nt,nt,
Cc1cc(C)c2sc(NNC(=O)c3ccc(S(=O)(=O)N4CCc5ccccc5C4)cc3)nc2c1,48.2,44.9,i,i,58.9,29.1,
CS(=O)(=O)c1ccc2nc(NC(=O)Nc3ccc(Cl)cc3)sc2c1,60,i,i,i,54,34,
